Assay outcomes deposited in PubChem by National Center for Advancing Translational Sciences (NCATS).
An excerpt weighted towards active compounds, which were near 2.4% of everything screened.
HepG2 tox – HepG2 cytotoxicity, counter-screen for TGF-b inhibitors; Potency, µM (doses to about 46.1 µM), inactives show at the highest dose activity change, negative = cytotoxicity, hits mostly cytotoxic; HepG2 CAGA-GFP viability, ATP luminescence, 18 h; actives 0.76% (n = 410,000); AID 588856
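CellTiter-Glo luminescence gave cytotoxicity after 18 hours at 37 degrees C. The cells were HepG2 CAGA-GFP in 1% FBS DMEM, stimulated with 500 pg/mL TGF-beta after compound addition. %Activity was normalised to no-cell wells (complete cell-killing) and DMSO (no toxicity), and curves were fitted and classified.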
TGFb SMAD3 inh – inhibitors of TGF-b signaling; HepG2 CAGA-GFP TGF-b/SMAD3 reporter, GFP fluorescence, 18 h; TGF-beta stimulated, 500 pg/mL final; Potency, µM (highest dose often 46.1 µM), without a hit: top-dose activity, negative = inhibition, most hits filed as inhibitors; actives 1.2% (n = 410,000); AID 588855; also: % is scaled to controls: 0 for no effect and ±100 for the full control effect; nearly all actives have a fitted effect of over 65% in size
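HEPG2 CAGA-GFP cells (1000/well, DMEM with 1% FBS) were pre-incubated 2 h at 37 degrees C, given compound by pin tool, then stimulated with TGF-beta at 500 pg/mL final for 18 h before per-cell GFP fluorescence imaging.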
ATXN2 expr inh – inhibitors of ATXN2 expression; HEK-293 ATXN2-luciferase reporter, luminescence, 24 h; Potency, µM (doses to about 57 µM), inactives show top-dose activity change, negative = inhibition, hits mostly inhibitors; actives 0.72% (n = 360,000); also: % is scaled to controls: 0 for no effect and ±100 for the full control effect; nearly all actives have a fitted effect of over 55% in size
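qHTS (up to 57 uM final) was run with 24 h compound exposure of reporter cells at 37 °C. Each well was multiplexed: SteadyGlo luminescence measured ATXN2-luciferase expression after a fluorogenic Gly-Phe-AFC viability readout (25 uM final).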
Apoferritin bind – binds horse apoferritin like a general anesthetic | Potency, µM (highest dose often 77.5 µM), for inactives: at the highest dose activity change, negative = displacement, hits mostly inhibitors | actives 0.074% (n = 350,000) | apoferritin/1-aminoanthracene competitive binding, fluorescence | AID 485281 | P02791; also: % is scaled to controls: 0 for no effect and ±100 for the full control effect; nearly all actives have a fitted effect of over 20% in size
Target sequence (P02791 2-175 limits assumed): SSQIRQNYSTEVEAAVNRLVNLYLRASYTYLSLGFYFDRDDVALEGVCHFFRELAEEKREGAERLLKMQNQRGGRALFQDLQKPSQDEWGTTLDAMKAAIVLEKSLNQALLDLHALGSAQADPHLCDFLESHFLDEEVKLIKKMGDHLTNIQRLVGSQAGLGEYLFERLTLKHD
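Probe: 1-aminoanthracene (50% saturated, PBS). Protein: horse-spleen apoferritin, 10 uM. Incubation: 10 min, room temperature. Detection: 380 nm excitation, 535 nm emission. Analysis: normalized response, four-parameter Hill.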
S2 tox – cell viability loss in ATXN counter-screen; actives 0.49% (n = 400,000); S2 cells (HEK-293 line with an ATXN2-luciferase reporter) viability, CellTiter-Fluor protease fluorescence, 24 h; Potency, µM (titrated, usually from 56.7 µM), most hits filed as cytotoxic; also: nearly all actives have a fitted effect of over 40% in size
* marks the source's active call; other numbers are inactive results; i = inactive; u = inconclusive; x = no result shown; ! = not active in a repeat; [ ] = dose if it differs, or a comment. Calls follow the shape of the dose curve; as a rule, active = well fitted curve in the direction sought with a large enough effect; inconclusive = small, poorly fitted or top-dose-only effect, or another doubt; inactive = no such curve, though single readings can be large; an effect the other way counts as inactive or inconclusive. Potency is read from the fitted curve at half-maximal effect.

SMILES	HepG2 tox	TGFb SMAD3 inh	ATXN2 expr inh	Apoferritin bind	S2 tox
CC(C)N1CCc2c(sc(NC(=O)c3ccc([N+](=O)[O-])o3)c2C(N)=O)C1	x	x	x	-15%	x
Cc1cccc(Nc2nc(N)nc(CCl)n2)c1C	-54%	14µM*	1µM*	-4%	u
COc1cc(NC(=O)c2cc(Cl)ccc2Cl)ccc1-c1cc2ccccc2oc1=O	-19%	-3%	-12%	2%	i
Cc1ccc(-c2csc(NC(=O)C[n+]3cc(-c4ccccc4)n4c3CCC4)n2)cc1	-10%	22µM*	-14%	-15%	u
C[C@@H]1CN([C@@H](C)CO)C(=O)c2cc(Br)cnc2O[C@H]1CN(C)C(=O)c1ccccc1F	9%	3%	4%	x	i
CCN(CC)C(=O)[C@H]1CC(CC(=O)NCCC2=CCCCC2)C(=O)N2CCc3c([nH]c4ccc(OC)cc34)[C@]12C (stereo partly drawn)	5%	u	-8%	x	i
CC(=O)Nc1ccc(S(=O)(=O)NC2(C(F)(F)F)C(=O)Nc3c2c(=O)[nH]c(=O)n3Cc2cccnc2)cc1 (stereo not drawn)	2.8µM*	20%	-15%[11.3 µM]	-2%	i
Cc1cc(Nc2ccc(F)cc2)n2c(nc3ccccc32)c1C#N	-1%	-10%	1%	-12%	x
CCC(=O)N1c2ccc(S(=O)(=O)CCC(=O)Nc3ccc(Br)c(C)c3)cc2CC1C (stereo not drawn)	-28%	u	0%	-20%	u
COc1ccccc1CCNC(=O)C1CCN(c2nnc(C)c3c(C)n(-c4ccc(C)cc4)nc23)CC1	3.5µM*!	u	-10%	-15%	u
CCOc1cc(/C=N/Nc2nnc(C)n2N)ccc1O	11µM*	11µM*	-33%	2%	i
COc1ccc(C(=O)NCCN2Cc3cc(C)ccc3OC(C)C2)c(OC)n1 (stereo not drawn)	x	x	x	x	i
O=[N+]([O-])/C=C\c1ccc(N2CCCC2)c(F)c1	-35%	11µM*	u	-19%	u
Cc1cccc(/C=N/NC(=O)c2ccc(NC(=O)c3ccc(F)cc3)cc2)n1	1%	0%	-16%	-9%	u
COC(CNC(=O)c1c[nH]c2ccc(S(=O)(=O)N3CCOCC3)cc2c1=O)OC	-19%	-9%	4%	5%	i
CC1CCN(C(=O)c2[nH]cnc2C(=O)N[C@@H](C)C(=O)OCc2ccccc2)CC1	-35%	11µM*	-36%	-3%	i
COc1cc(OC)c(OC)cc1CN1CCOc2ccc(CN3CCN(C(C)=O)CC3)cc2C1	x	x	x	x	i
CN1CCN(c2cc(-c3cc(O)c4ncccc4c3)ccn2)CC1	-48%	u	10µM*	x	u
COc1ccc2c(c1)CCc1cnc(-n3ncc(C(=O)N4CCN(CCO)CC4)c3C3CC3)nc1-2	x	x	x	x	i
O=Nc1c(O)n(Cc2ccc(Cl)c(Cl)c2)c2ccccc12	13µM*	0%	u	u	u
COc1ccc(CNC(=O)c2ccc(-c3nc(CSc4ccccc4)c(C)o3)cc2)cc1	10µM*	u	-10%	-4%	i
CCN(CC)CCOc1ccc(C=NNc2nc3c([nH]2)c(=O)n(C)c(=O)n3C)cc1	-62%	12%	6%	x	i
COc1cccc(-c2cc(NC=O)c3ncc(-c4ccc(C(C)=O)cc4)n3c2)c1	2%	18µM*	u	x	i
CCN(CC)S(=O)(=O)c1ccc(N/N=C/c2cc(OC)ccc2O)nc1	-22%	-14%	3.2µM*	0%	i
COc1ccc(C2C(=O)NN=C2C)cc1 (stereo not drawn)	-10%	3%	-23%	x	i
SMILES	HepG2 tox	TGFb SMAD3 inh	ATXN2 expr inh	Apoferritin bind	S2 tox
CCCc1nc(C)c2c(=O)[nH]c(-c3cc(S(=O)(=O)N4CCN(CC)CC4)ccc3OCC)nn12	-45%	-11%	19µM*!	x	i
Cc1ccc(N(CC(O)Cn2c3ccccc3c3ccccc32)S(C)(=O)=O)c(C)c1 (stereo not drawn)	-111%	u	-32%	-6%	i
Cc1cc(Nc2cccc(Cl)c2)nc2ccc(NC(=O)c3cccnc3)cc12	13µM*	16µM*	u	1%	i
CCn1nc(C)cc1-c1nnc(SCC(=O)Nc2ccccc2)n1CCCOC	-7%	0%	-18%	7%	i
COc1cc(CCc2ccccc2)c(C(=O)O)c(O)c1CC=C(C)C	-41%	u	-25%	x	i
CCc1ccc(-c2cc(C)no2)cc1S(=O)(=O)NCCCN1CCN(c2ccccc2)CC1	-21%	18µM*	u	52%	u
